Data as given in PubChem BioAssay (EPA / NIEHS).
“And” between values parts separate entries of the source, which are not always exact repeats. Identical values can stand only once. Records with an inconclusive call do not appear. The source holds several records for some structures; these can differ, active in one and inactive in another. The source made the active and inactive calls. How the source made its calls, unless noted: active means hit-call score of the fitted dose curve at least 0.9, where 1 is the maximum; inconclusive means response in the unintended direction; inactive means score below 0.9.

Legend:
[1] = BSK_4H_Eotaxin3: BioMAP Diversity Plus: 4H Assay for Eotaxin 3 Biomarker Activity (AID 2283000; active means hit-call score of the fitted dose curve at least 0.9, where 1 is the maximum; inactive means score below 0.9); details: primary human endothelial cells (HUVEC); actives raise or lower the signal
Procedure, shortened: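 Human umbilical vein endothelial cells (BSK_4H system) dosed with test chemical; Eotaxin-3 (CCL26) measured by ELISA 24 h after dosing. Bidirectional curve fitting relative to DMSO negative control as baseline.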

[2] = molecular target: human Peroxisome Proliferator-activated Receptor alpha (PPARa), PPARA (gene 5465) (UniProt Q07869); assay: ATG_PPARa_TRANS: Attagene TRANS-FACTORIAL HepG2 Assay for human Peroxisome Proliferator-activated Receptor alpha (PPARa) (AID 2283001);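 on AC50: potency for gain of reporter signal over DMSO so agonist or activator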
Procedure, shortened: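 Exposure: 24 h, transiently transfected HepG2 cells. Endpoint: GAL4-UAS reporter mRNA, RT-PCR with capillary electrophoresis fluorescence. Baseline: DMSO; increases fitted.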

[3] = molecular target: human Peroxisome Proliferator-activated Receptor delta (PPARd), PPARD (gene 5467) (UniProt Q03181); assay: ATG_PPARd_TRANS: Attagene TRANS-FACTORIAL HepG2 Assay for human Peroxisome Proliferator-activated Receptor delta (PPARd) (AID 2283002)
Procedure, shortened: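 HepG2 cells transiently transfected with multiplexed GAL4-UAS reporter units and exogenous chimeric NR-Gal4 proteins; 24 h compound exposure. Reporter mRNA measured by RT-PCR, 6-FAM labelling, HpaI digestion and capillary electrophoresis; gain of signal versus DMSO.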

[4] = read-out: Intercellular Adhesion Molecule 1 (ICAM1), ICAM1 (gene 3383); assay: BSK_3C_ICAM1: BioMAP Diversity Plus: 3C Assay for Intercellular Adhesion Molecule 1 (ICAM1) Biomarker Activity (AID 2283003; active means hit-call score of the fitted dose curve at least 0.9, where 1 is the maximum; inactive means score below 0.9); details: primary human endothelial cells (HUVEC); actives raise or lower the signal
Procedure, shortened: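 ELISA read-out of ICAM-1; HUVEC (primary human), 3C system, 24 h post-dosing; bidirectional fit vs DMSO baseline.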

[5] = BSK_3C_Proliferation: Cell Proliferation Assessment in the BioMAP Diversity Plus: 3C Assay (AID 2283006; active means hit-call score of the fitted dose curve at least 0.9, where 1 is the maximum; inactive means score below 0.9;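 on AC50: potency may reflect either rise or fall in cell number versus DMSO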); details: primary human endothelial cells (HUVEC)
Procedure, shortened: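 HUVEC, sub-confluent; 48 h chemical exposure; 10% TCA fix, 0.1% SRB stain, A560 total protein. Gain or loss of signal fitted both directions vs DMSO control.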

[6] = molecular target: Peroxisome proliferator-activated receptor gamma (Homo sapiens) (UniProt P37231); assay: ATG_PPARg_TRANS: Attagene TRANS-FACTORIAL HepG2 Assay for human Peroxisome Proliferator-activated Receptor-gamma (PPARg) (AID 2283007)
Procedure, shortened: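 Chimeric NR-Gal4 transactivation is measured in transiently transfected HepG2 cells by reporter mRNA induction at 24 h. Detection uses RT-PCR with fluorescent labelling and capillary electrophoresis; DMSO defines baseline.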

[7] = molecular target: Nuclear receptor subfamily 1 group I member 2 (Homo sapiens) (UniProt O75469); assay: ATG_PXR_TRANS: Attagene TRANS-FACTORIAL HepG2 Assay for human Pregnane X Receptor (PXR) (AID 2283008)
Procedure, shortened: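 Transactivation by exogenous PXR–GAL4 fusion measured as reporter transcript induction after 24 h compound treatment of transfected human HepG2 cells. Read-out via RT-PCR and capillary electrophoresis of labelled fragments, fitted upward relative to DMSO.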

[8] = molecular target: human Retinoic Acid Receptor gamma (RARg), RARG (gene 5916) (UniProt P13631); assay: ATG_RARg_TRANS: Attagene TRANS-FACTORIAL HepG2 Assay for human Retinoic Acid Receptor gamma (RARg) (AID 2283009);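 on AC50: AC50 is for reporter induction above DMSO meaning RARg activation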
Procedure, shortened: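 Readout: reporter transcript levels via RT-PCR, 6-FAM primer-extension labelling, HpaI digestion and capillary electrophoresis. Cells: HepG2 carrying transfected RARg-GAL4 chimera plus UAS reporter set. Dosing 24 h; DMSO negative control.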

[9] = molecular target: human Retinoic Acid Receptor beta (RARb), RARB (gene 5915) (UniProt P10826); assay: ATG_RARb_TRANS: Attagene TRANS-FACTORIAL HepG2 Assay for human Retinoic Acid Receptor beta (AID 2283004)
Procedure, shortened: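 Induction of reporter mRNA from a chimeric RARb-Gal4 construct was measured by RT-PCR, FAM labelling, HpaI digestion and capillary electrophoresis. Measurements followed 24 h compound treatment of transiently transfected human HepG2 liver cells, with DMSO as baseline.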

[10] = molecular target: Retinoic acid receptor alpha (Homo sapiens) (UniProt P10276); assay: ATG_RARa_TRANS: Attagene TRANS-FACTORIAL HepG2 Assay for human Retinoic Acid Receptor alpha (RARa) (AID 2283005)
Procedure, shortened: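 HepG2 cells transiently transfected with multiple reporter units expressing chimeric RARα-GAL4 fusion, with GAL4-UAS-driven reporters. After 24 h compound exposure, reporter mRNA induction quantified by RT-PCR and capillary electrophoresis with fluorescent labeling; gain-of-signal fitted relative to DMSO control.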

Measured: AC50

Sequence of Peroxisome proliferator-activated receptor gamma (Homo sapiens) (P37231 whole entry, looked up, the tested form may be a part): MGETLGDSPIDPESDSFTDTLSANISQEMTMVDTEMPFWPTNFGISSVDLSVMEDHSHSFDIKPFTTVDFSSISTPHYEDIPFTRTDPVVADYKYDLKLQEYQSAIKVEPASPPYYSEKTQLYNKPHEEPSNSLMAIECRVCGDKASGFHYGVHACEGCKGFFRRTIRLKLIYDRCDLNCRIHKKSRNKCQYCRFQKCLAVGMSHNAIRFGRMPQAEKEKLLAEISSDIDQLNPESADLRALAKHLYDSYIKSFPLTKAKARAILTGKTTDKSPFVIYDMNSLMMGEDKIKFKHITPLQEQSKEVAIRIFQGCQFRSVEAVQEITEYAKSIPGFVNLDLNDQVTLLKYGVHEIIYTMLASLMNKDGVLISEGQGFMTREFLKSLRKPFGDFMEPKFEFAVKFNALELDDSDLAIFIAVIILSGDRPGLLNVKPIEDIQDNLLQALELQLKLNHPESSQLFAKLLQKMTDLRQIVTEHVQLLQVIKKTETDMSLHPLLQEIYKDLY
Sequence of Nuclear receptor subfamily 1 group I member 2 (Homo sapiens) (O75469 whole entry, looked up, the tested form may be a part): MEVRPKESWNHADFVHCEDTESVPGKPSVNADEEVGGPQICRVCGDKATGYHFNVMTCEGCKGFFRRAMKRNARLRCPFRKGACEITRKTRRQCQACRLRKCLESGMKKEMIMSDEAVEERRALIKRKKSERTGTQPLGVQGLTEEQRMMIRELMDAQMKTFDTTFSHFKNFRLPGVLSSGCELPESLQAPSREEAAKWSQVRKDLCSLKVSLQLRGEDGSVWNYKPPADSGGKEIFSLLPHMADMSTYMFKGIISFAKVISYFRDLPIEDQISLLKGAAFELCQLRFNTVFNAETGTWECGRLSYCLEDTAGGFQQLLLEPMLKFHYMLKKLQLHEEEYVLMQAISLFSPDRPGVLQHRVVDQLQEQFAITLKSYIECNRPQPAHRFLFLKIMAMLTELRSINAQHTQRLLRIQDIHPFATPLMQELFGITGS
Sequence of human Retinoic Acid Receptor beta (RARb), RARB (gene 5915) (P10826 whole entry, looked up, the tested form may be a part): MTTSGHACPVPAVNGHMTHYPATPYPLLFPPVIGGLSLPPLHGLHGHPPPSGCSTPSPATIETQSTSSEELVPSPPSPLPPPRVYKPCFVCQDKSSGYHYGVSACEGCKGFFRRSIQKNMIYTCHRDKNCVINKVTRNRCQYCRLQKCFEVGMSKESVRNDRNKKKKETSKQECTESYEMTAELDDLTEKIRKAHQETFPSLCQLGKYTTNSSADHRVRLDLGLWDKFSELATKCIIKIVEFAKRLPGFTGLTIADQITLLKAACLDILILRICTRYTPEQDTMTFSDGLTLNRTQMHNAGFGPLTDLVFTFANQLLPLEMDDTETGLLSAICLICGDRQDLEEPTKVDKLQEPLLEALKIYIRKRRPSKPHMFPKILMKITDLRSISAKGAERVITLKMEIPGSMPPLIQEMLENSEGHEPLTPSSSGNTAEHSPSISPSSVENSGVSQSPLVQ
Sequence of Retinoic acid receptor alpha (Homo sapiens) (P10276 whole entry, looked up, the tested form may be a part): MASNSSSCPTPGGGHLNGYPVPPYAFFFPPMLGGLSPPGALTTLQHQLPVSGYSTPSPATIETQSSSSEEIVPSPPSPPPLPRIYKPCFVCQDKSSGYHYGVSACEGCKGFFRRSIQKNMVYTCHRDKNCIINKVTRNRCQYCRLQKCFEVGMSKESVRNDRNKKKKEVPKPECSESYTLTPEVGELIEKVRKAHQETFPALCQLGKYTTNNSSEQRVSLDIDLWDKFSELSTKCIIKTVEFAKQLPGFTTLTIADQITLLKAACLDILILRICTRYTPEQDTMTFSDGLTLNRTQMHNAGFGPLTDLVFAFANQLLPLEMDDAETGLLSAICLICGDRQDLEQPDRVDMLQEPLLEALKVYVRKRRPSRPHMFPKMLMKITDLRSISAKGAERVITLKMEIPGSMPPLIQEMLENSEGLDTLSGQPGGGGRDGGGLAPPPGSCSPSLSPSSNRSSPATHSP
Sequence of human Peroxisome Proliferator-activated Receptor delta (PPARd), PPARD (gene 5467) (Q03181 whole entry, looked up, the tested form may be a part): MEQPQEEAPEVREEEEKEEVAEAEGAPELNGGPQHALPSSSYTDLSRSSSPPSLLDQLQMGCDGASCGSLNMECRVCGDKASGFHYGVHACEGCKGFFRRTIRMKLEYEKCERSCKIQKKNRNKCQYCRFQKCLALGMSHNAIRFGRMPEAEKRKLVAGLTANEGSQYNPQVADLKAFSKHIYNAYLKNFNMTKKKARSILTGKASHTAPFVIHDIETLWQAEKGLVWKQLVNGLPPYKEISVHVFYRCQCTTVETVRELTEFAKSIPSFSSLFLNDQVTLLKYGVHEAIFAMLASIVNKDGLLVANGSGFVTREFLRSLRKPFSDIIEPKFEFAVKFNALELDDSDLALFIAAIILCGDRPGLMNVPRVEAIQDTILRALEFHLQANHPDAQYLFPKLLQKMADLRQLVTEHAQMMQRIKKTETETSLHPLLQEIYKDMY
Sequence of human Retinoic Acid Receptor gamma (RARg), RARG (gene 5916) (P13631 whole entry, looked up, the tested form may be a part): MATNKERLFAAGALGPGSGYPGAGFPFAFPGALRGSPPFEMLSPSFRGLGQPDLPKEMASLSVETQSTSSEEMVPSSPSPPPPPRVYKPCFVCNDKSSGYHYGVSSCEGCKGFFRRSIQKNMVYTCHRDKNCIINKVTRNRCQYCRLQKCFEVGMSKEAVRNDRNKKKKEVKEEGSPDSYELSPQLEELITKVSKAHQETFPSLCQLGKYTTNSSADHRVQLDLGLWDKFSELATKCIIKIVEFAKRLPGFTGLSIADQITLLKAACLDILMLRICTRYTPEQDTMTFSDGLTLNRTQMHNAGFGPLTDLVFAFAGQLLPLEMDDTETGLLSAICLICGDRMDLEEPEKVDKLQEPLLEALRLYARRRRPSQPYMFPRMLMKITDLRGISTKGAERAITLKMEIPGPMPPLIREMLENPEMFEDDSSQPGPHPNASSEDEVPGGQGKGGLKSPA
Sequence of human Peroxisome Proliferator-activated Receptor alpha (PPARa), PPARA (gene 5465) (Q07869 whole entry, looked up, the tested form may be a part): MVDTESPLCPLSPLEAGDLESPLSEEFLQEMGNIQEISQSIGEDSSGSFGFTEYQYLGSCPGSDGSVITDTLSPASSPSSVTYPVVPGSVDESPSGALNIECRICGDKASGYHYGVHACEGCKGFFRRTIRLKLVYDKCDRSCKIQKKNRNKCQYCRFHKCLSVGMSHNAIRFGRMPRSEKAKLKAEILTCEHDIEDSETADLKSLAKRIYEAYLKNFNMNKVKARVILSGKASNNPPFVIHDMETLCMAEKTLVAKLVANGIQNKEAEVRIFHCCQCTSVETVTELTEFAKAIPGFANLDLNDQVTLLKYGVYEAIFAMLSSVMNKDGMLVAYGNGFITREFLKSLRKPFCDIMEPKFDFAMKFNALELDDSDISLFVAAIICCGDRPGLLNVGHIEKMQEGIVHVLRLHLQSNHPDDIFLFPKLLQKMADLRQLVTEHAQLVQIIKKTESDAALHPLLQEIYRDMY

CC(=O)[C@H]1CC[C@H]2[C@@H]3CCC4=CC(=O)CC[C@]4(C)[C@H]3CC[C@]12C
active: [1] 25.9 µM | [3] 136 µM | [5] 3.36 µM | [7] 2.54 µM [middle of 4 runs]
inactive: [2] | [3] | [4] | [6]

COC(=O)c1ccccc1S(=O)(=O)NC(=O)Nc1nc(OC(F)F)cc(OC(F)F)n1
inactive: [1] | [3] | [4] | [5] | [6] | [8]

CCOC(=O)NCCOc1ccc(Oc2ccccc2)cc1
active: [5] 20 µM | [6] 19.3 µM
not listed: [1]
inactive: all other assays above

CCCCOCCOCCOCc1cc2c(cc1CCC)OCO2
active: [5] 24 µM | [6] 16.9 µM | [7] 13.3 µM
not listed: [1]
inactive: all other assays above

CCCCOC(=O)C(C)Oc1ccc(Oc2ccc(C(F)(F)F)cn2)cc1 (stereo not given)
not listed: [1] | [8] | [10]
inactive: all other assays above

CCN(CC)C(=O)c1cccc(C)c1
inactive: all assays above

CCOC(=O)COc1cc(-n2ncc(C(F)(F)F)c(C)c2=O)c(F)cc1Cl
not listed: [3]
inactive: all other assays above

CCOC(=O)c1ccc(O)cc1
inactive: [1] | [2] | [3] | [4] | [9] | [10] | [5] | [7] | [8]
active: [2] 20.5 µM

COc1c(Cl)ccc(Cl)c1C(=O)O
not listed: [1]
inactive: all other assays above

c1ccc(Nc2ccccc2)cc1
active: [6] 50 µM
not listed: [1] | [8]
inactive: all other assays above

CC(C)(c1ccc(O)cc1)c1ccc(O)cc1
active: [5] 27.4 µM | [6] 14.2 µM and 18.3 µM and 25.8 µM
inactive: [2] | [3] | [4] | [9] | [10] | [5] | [6] | [7] | [8]

CCCOC(=O)c1ccc(C(=O)OCCC)nc1
not listed: [1]
inactive: all other assays above

CCCCCCC(C)OC(=O)COc1nc(F)c(Cl)c(N)c1Cl (stereo not given)
inactive: [3] | [7]
active: [1] 34.2 µM | [4] 34.9 µM | [5] 13.6 µM

CC(C)(C)[C@@H](O)[C@@H](Cc1ccc(Cl)cc1)n1cncn1
not listed: [1]
inactive: all other assays above

OB(O)O
inactive: all assays above

O=C(c1ccc(O)cc1O)c1ccc(O)cc1O
active: [6] 49.1 µM [middle of 4 runs]
not listed: [10]
inactive: all other assays above

COC(=O)c1cccc(C)c1S(=O)(=O)NC(=O)Nc1nc(OCC(F)(F)F)nc(N(C)C)n1
not listed: [2]
inactive: all other assays above

C[C@]12C[C@H](O)[C@H]3[C@@H](CCC4=CC(=O)CC[C@@]43C)[C@@H]1CC[C@@H]2C(=O)CO
inactive: [1] | [2] | [3] | [4] | [9] | [6] | [7]
active: [5] 29 µM | [7] 27.7 µM and 11.4 µM

CC(C)CCCCCCc1ccc(O)cc1
inactive: [2] | [3] | [9] | [10] | [6] | [8]
active: [1] 10.6 µM | [4] 11.2 µM | [5] 4.54 µM | [6] 11.1 µM | [8] 14.2 µM

O=C(O)C1(C(=O)Nc2ccc(Cl)cc2Cl)CC1
active: [5] 32 µM | [6] 35.1 µM
not listed: [9] | [10]
inactive: all other assays above
